The record followed here is PubChem BioAssay (NCI).

Assay [1] can be described thus: NCI Yeast Anticancer Drug Screen. Data for the rad50 strain (AID 155).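 Note: 0% = growth of vehicle-only cultures of the same strain.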 The following applies: S. cerevisiae rad50 strain growth inhibition; at 50.0 µM; stronger effect = higher value. A digest of the protocol: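 Relative growth inhibition (compound vs vehicle) was measured in yeast with a defined repair-gene alteration.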
Assay [2] is described as follows: NCI Yeast Anticancer Drug Screen. Data for the mec2-1 strain (AID 157). Conditions: S. cerevisiae mec2-1 strain, at 50.0 µM, stronger effect = higher value. The procedure, abridged: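 Test agents were screened against the mec2-1 yeast strain, with defined DNA repair or cell cycle alteration. Growth was scored as inhibition against vehicle-only controls.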
Assay [3] can be described thus: NCI Yeast Anticancer Drug Screen. Data for the sgs1 mgt1 strain (AID 161).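 Note: 0% = growth of cultures given vehicle only.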 Conditions: S. cerevisiae sgs1 mgt1 strain, at 50.0 µM, stronger effect = higher value. A digest of the protocol:
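Inhibition of yeast growth, normalised to vehicle-treated controls, is reported for a strain bearing genetic alterations in DNA damage repair.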

A short description of assay [4]: NCI Yeast Anticancer Drug Screen. Data for the cln2 rad14 strain (AID 165).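 Note: 0% = growth equal to vehicle treated cultures.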 The following applies: S. cerevisiae cln2 rad14 strain, at 50.0 µM, stronger effect = higher value. The procedure, abridged: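 Growth of compound-exposed yeast (cln2 rad14 genotype) measured and expressed as inhibition relative to vehicle.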
A short description of assay [5]: NCI Yeast Anticancer Drug Screen. Data for the bub3 strain (AID 167). The following applies: S. cerevisiae bub3 mutant strain, at 50.0 µM, stronger effect = higher value. The procedure, abridged:
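Screening used yeast with an engineered genetic alteration affecting cell cycle control. Compound-exposed cultures were compared with vehicle cultures, and reduced growth was taken as inhibition.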

The nature of assay [6]: NCI Yeast Anticancer Drug Screen. Data for the mlh1 rad18 strain (AID 175). Conditions: S. cerevisiae mlh1 rad18 strain growth inhibition; at 50.0 µM; stronger effect = higher value. The procedure, abridged:
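In this whole-cell yeast screen, a strain with altered DNA damage repair is challenged with compound, and its growth is measured against matched vehicle-treated controls.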

The panel holds about 79,000 compounds, 15% with a hit somewhere; the sample as a whole holds those more often. Unmarked numbers belong to inactive results. Activity calls are given as the source filed them. Cut-off read from the data, not from the text of the source: active = growth inhibition above about 70%; inactive = the rest.

As to `COc1cccc(/C=C2\C(=O)N(C(=O)c3ccc(NC(C)=O)cc3)N=C2C)c1`, the growth inhibition in assay [1] is -43.9%; in assay [2] it was -25.8%; in assay [3] it was -57%; in assay [4] it was -17.2%; in assay [5], -38%; in assay [6] it was -40.1%.
In the case of `CCCCc1c(C#N)c(=O)n2c(N)c(C#N)cnc2c1SC`, the growth inhibition in assay [1] is 18.9%; in assay [2] it was 8.45%; in assay [3], 21.2%; in assay [4], 1.5%; in assay [5], 12.7%; in assay [6], 25.8%.
As for `CC([C@H](c1ccccc1)C1CCC(C(N)=O)(N2CCOCC2)C1)[N+](=O)[O-]` (stereo partly specified), the growth inhibition in assay [1] is 5.8%; in assay [2] it was 7.9%; in assay [3], 12.3%; in assay [4], 39.1%; in assay [5], 4.45%; in assay [6], 9.85%.
In the case of `CC(C)(C)S(=O)(=O)CCCCl`, the growth inhibition in assay [1] is 12.8%; in assay [2] it was -13.9%; in assay [3], -1.65%; in assay [4], -8.5%; in assay [5] it was 13.2%; in assay [6] it was 13.5%.
`CC1(C)CC(C)(Br)C(Br)C(=O)C1C(O)(C(F)(F)F)C(F)(F)F` (stereo unspecified): the growth inhibition was 99.5% (active) in assay [1]; 99.8% (active) in assay [2]; 99.8% (active) in assay [3]; 99.2% (active) in assay [4]; 99.6% (active) in assay [5]; 99.8% (active) in assay [6].
In the case of `CCOC/N=C(/N)NC#N`, the growth inhibition is 25.6% in assay [1]; 2.35% in assay [2]; 10.8% in assay [3]; 13.1% in assay [4]; -3.4% in assay [5]; 33.1% in assay [6].
As to `CCCC(P(c1ccccc1)c1ccccc1)P(=O)(c1ccccc1)c1ccccc1` (stereo unspecified), the growth inhibition in assay [1] is 62.7%; in assay [2], 39.2%; in assay [3] it was 39.1%; in assay [4] it was 24.9%; in assay [5], 59.4%; in assay [6] it was 29.1%.
On to `COc1ccccc1-n1c(O)c(N=Nc2ccc(Cl)cc2)c(=O)n(-c2ccc(I)cc2)c1=S`, for which the growth inhibition in assay [1] was 45.4%; in assay [2] it was 10%; in assay [3], 36%; in assay [4], -9%; in assay [5] it was 1.25%; in assay [6], 27.1%.
As for `NC(=O)O/N=C/c1ccc(Cl)cc1`, the growth inhibition in assay [1] was 2.8%; in assay [2], -16.8%; in assay [3] it was -13.1%; in assay [4], 10.3%; in assay [5], 17.1%; in assay [6] it was 9.8%.
Take `O=C1Nc2ccccc2/C1=N\[O-].O=C1Nc2ccccc2/C1=N\[O-].[Cu+2]`: the growth inhibition is -10.2% in assay [1]; -5.5% in assay [2]; -30.5% in assay [3]; -0.3% in assay [4]; -23.4% in assay [5]; -21.1% in assay [6].
On to `O=c1[nH]nc(NC2Nc3ccccc3N2)c2ccccc12`, for which the growth inhibition in assay [1] is 17.3%; in assay [2] it was 15.1%; in assay [3] it was 9.15%; in assay [4], -19.2%; in assay [5] it was 6.6%; in assay [6] it was 13.4%.
With `COC(=O)C1c2ccccc2CC(=O)N1N` (stereo unspecified), the growth inhibition in assay [1] was -2.7%; in assay [2], -8.5%; in assay [3], -20.6%; in assay [4] it was 8.25%; in assay [5], 7.05%; in assay [6], 9.15%.
Turning to `N#CC(NCc1ccccc1)C(O)c1ccccc1` (stereo unspecified), the growth inhibition is 17.8% in assay [1]; 11% in assay [2]; 2.25% in assay [3]; 16.8% in assay [4]; 9.25% in assay [5]; 11.9% in assay [6].
As to `CC(C)=NN/C=N/S(=O)(=O)c1ccc(C)cc1`, the growth inhibition in assay [1] was 15.2%; in assay [2], 6.05%; in assay [3], 10.4%; in assay [4], 25%; in assay [5], 2.1%; in assay [6], 4.65%.
Consider `COC1OC(C(C)O)C2OC(C)(C)OC12` (stereo unspecified), for which the growth inhibition in assay [1] is 40.5%; in assay [2], 29.1%; in assay [3], 32.2%; in assay [4] it was 1.5%; in assay [5], 18.9%; in assay [6], 13.3%.
Take `CSc1ccc(NC(=O)C(Cl)Cl)cc1`: the growth inhibition in assay [1] is -3.35%; in assay [2] it was 5.8%; in assay [3] it was 5.1%; in assay [4], 13%; in assay [5] it was -15.3%; in assay [6] it was 1.9%.
`CC(C)CCOC(=O)N(C)c1ccccc1`: the growth inhibition in assay [1] was 9.3%; in assay [2], 0.2%; in assay [3], 10.3%; in assay [4], -17.9%; in assay [5] it was -24%; in assay [6] it was -9.8%.
For the compound `CCCCN(CCCC)/C(=C/C(=O)OC)C(=O)OC`, the growth inhibition in assay [1] was 20.1%; in assay [2], 8.55%; in assay [3] it was 10.1%; in assay [4] it was 14.2%; in assay [5], 26.9%; in assay [6], 13.6%.
With `CCCC(O)C(=O)C(CCC)N(CC)CC` (stereo unspecified), the growth inhibition is 2.5% in assay [1]; -6.85% in assay [2]; 6.65% in assay [3]; 18.7% in assay [4]; 11.1% in assay [5]; -4.9% in assay [6].
In the case of `COC(=O)Nc1cccc(-c2nc3ccc(NC(=O)OC)cc3c(=O)n2-c2ccccc2)c1`, the growth inhibition in assay [1] was -26.3%; in assay [2], -16.9%; in assay [3] it was -22.6%; in assay [4] it was 8.55%; in assay [5], -15.8%; in assay [6], 5%.
On to `CCOC(=O)C(/C=C/C(C)C)(CC)C(=O)OCC`, for which the growth inhibition is -8.75% in assay [1]; 11.2% in assay [2]; 8.2% in assay [3]; 44.8% in assay [4]; -6.95% in assay [5]; 24.4% in assay [6].
